Source: PubChem BioAssay (Tox21)
Records with an inconclusive call do not appear. Calls of active or inactive are those of the source. Unless noted, calls come from the whole dose curve; as a rule, active = well fitted curve in the direction sought with a large enough effect in the repeat runs; inconclusive = weak or mixed curves; inactive = no such curve, though single readings can be large; an effect the other way counts as inactive or inconclusive.

Key:
[1] = biological target: Luciferin 4-monooxygenase (Photinus pyralis) (UniProt P08659); assay: qHTS assay to identify small molecule inhibitors of firefly luciferase (AID 1224835); note: nearly all actives have a fitted effect of over 25% in size
Sequence of Luciferin 4-monooxygenase (Photinus pyralis) (P08659 whole entry, looked up): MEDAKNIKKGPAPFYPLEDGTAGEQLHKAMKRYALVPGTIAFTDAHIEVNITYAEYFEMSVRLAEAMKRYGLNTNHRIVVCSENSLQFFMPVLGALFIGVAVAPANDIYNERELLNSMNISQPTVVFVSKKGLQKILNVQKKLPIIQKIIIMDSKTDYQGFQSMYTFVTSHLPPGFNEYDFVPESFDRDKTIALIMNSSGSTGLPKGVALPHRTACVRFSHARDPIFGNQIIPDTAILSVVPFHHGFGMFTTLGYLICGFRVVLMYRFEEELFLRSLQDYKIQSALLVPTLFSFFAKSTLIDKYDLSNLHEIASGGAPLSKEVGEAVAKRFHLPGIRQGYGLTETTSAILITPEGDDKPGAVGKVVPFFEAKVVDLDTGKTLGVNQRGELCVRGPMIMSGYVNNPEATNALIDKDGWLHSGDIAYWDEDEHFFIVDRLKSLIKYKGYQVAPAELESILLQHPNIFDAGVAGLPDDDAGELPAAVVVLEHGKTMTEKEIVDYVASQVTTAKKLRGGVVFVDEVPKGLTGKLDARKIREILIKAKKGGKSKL
In short: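 Biochemical qHTS: compounds run as interplate titrations against purified firefly enzyme, with D-luciferin and ATP each at its KM concentration. Light output recorded by CCD imaging.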

[2] = qHTS assay to identify small molecule agonists of the constitutive androstane receptor (CAR) signaling pathway - cell viability counter screen (AID 1224836); note: nearly all actives have a fitted effect of over 45% in size
In short: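 23 h treatment, 37 C, 5% CO2. Cell line: HepG2 stably expressing hCAR with a CYP2B6-2.2kb construct. Co-treatment: PK11195, 0.75 uM final. Read-out: CellTiter-Fluor fluorescence intensity.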

[3] = qHTS assay to identify small molecule antagonists of the constitutive androstane receptor (CAR) signaling pathway - cell viability counter screen (AID 1224837); note: nearly all actives have a fitted effect of over 45% in size
In short: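 Counter screen run in HepG2-CYP2B6-hCAR cells: 4 hr settle, compound titration (15 concentrations) with 50 nM CITCO, 23 hr at 37 C/5% CO2, CellTiter-Fluor fluorescence.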

[4] = biological target: Nuclear receptor subfamily 1 group I member 3 (Homo sapiens) (UniProt Q14994); assay: qHTS assay to identify small molecule antagonists of the constitutive androstane receptor (CAR) signaling pathway (AID 1224838);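 note: HepG2 cells stably expressing hCAR with CYP2B6 luciferase reporter stimulated by CITCO; nearly all actives have a fitted effect of over 40% in size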
Sequence of Nuclear receptor subfamily 1 group I member 3 (Homo sapiens) (Q14994 whole entry, looked up): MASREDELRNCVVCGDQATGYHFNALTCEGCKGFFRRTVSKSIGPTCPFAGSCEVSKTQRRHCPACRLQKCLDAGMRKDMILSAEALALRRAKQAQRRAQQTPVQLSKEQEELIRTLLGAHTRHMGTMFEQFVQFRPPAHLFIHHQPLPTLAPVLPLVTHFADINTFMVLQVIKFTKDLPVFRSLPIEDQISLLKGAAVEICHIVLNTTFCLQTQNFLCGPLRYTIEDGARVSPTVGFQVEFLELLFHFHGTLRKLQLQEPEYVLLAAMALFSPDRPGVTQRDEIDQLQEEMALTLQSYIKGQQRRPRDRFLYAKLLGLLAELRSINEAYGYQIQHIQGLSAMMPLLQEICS
In short: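 Cell line: HepG2 double-stable for hCAR and CYP2B6-2.2kb reporter. Agonist: CITCO, 50 nM final. Compounds: 15 concentrations, 24 h, 37 C. Detection: ONE-Glo luminescence.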

[5] = biological target: Nuclear receptor subfamily 1 group I member 3 (Homo sapiens) (UniProt Q14994); assay: qHTS assay to identify small molecule agonists of the constitutive androstane receptor (CAR) signaling pathway (AID 1224839);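 note: HepG2 cells stably carrying human CAR and a CYP2B6 luciferase reporter; nearly all actives have a fitted effect of over 15% in size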
In short: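 Compounds tested at 15 concentrations on HepG2 cells stably harbouring hCAR and CYP2B6-2.2kb reporter constructs, co-treated with PK11195 (0.75 uM final), 24 h at 37 C; luminescent reporter signal quantified.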

[6] = qHTS assay to identify small molecule antagonists of the estrogen related receptor signaling pathway with the pleiotropic PPARgamma coactivator (PGC) from Tox21 10K library - cell viability counter screen (AID 1224840; active = well fitted cell-killing curve with a large enough effect in the repeat runs, not every such curve was filed as active; note: nearly all actives have a fitted effect of over 40% in size)
In short: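 Following seeding of 2,000 PGC/ERR cells/well and 6 hours' incubation, test compounds were delivered in DMSO. The plates then sat 17.5 hours at 37 C before a fluorogenic live-cell protease reagent (CellTiter-Fluor) was read after 30 min.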

[7] = biological target: Thyrotropin receptor (Homo sapiens) (UniProt P16473); assay: qHTS assay to identify small molecule agonists of the thyroid stimulating hormone receptor (TSHR) signaling pathway (AID 1224843; calls by dose curve; note: nearly all actives have a fitted effect of over 45% in size)
Sequence of Thyrotropin receptor (Homo sapiens) (P16473 whole entry, looked up): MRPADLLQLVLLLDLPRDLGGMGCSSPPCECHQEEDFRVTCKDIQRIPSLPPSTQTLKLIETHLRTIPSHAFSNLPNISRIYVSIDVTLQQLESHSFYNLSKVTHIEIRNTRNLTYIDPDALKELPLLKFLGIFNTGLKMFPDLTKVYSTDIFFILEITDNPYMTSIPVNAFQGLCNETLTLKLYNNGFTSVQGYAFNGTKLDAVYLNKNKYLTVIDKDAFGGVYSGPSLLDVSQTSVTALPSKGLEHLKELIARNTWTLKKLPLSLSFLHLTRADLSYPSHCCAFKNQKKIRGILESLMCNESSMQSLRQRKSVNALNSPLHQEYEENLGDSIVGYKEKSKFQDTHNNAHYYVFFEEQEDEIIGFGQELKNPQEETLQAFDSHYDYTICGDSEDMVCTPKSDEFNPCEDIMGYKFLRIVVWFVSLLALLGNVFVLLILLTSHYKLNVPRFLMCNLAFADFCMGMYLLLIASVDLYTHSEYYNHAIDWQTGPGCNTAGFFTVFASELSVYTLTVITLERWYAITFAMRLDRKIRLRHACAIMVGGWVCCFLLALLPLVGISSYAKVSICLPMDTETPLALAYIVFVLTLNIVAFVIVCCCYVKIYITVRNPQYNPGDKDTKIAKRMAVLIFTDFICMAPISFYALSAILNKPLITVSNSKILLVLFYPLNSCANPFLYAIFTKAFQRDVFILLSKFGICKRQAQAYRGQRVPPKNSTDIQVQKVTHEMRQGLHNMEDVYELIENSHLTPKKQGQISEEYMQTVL
In short: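 Steps: seed 800 TSHR-HEK293 cells per well; add test compound and hold 30 min at ambient temperature; dispense cAMP-d2 then anti-cAMP cryptate; incubate 1 h at ambient; measure fluorescence intensity.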

[8] = qHTS assay to identify small molecule agonists of the hypoxia (HIF-1) signaling pathway - cell viability counter screen (AID 1224844; calls by dose curve; note: nearly all actives have a fitted effect of over 50% in size)
In short: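 Cells (HRE-bla ME-180, 2,000 per well) sat 5 hrs at 37C, got compound for 17 hrs, were read for CCF4-AM FRET, and were finally lysed with CellTiter-Glo for a 30 min room-temperature luminescence read.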

[9] = qHTS assay to identify small molecule agonists of H2AX (AID 1224845; active = well fitted activation curve with a large enough effect in the signal ratio in the repeat runs, not every such curve was filed as active; the % refers to the signal ratio)
In short: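 Wild-type CHO-K1 cells, plated overnight, exposed 3hr at 37C to 15 concentrations (0.76% DMSO final). Lysed, then HTRF anti-pH2AX (S139) cryptate and anti-H2AX-d2 antibodies, 24 hr room temperature; 665/620 nm emission read.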

[10] = qHTS assay to identify small molecule agonists of the hypoxia (HIF-1) signaling pathway (AID 1224846; active = well fitted activation curve with a large enough effect in the signal ratio in the repeat runs, not every such curve was filed as active; the % refers to the signal ratio)
In short: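 A low-serum medium (0.5% dialyzed FBS) holding 2,000 HRE-bla ME-180 cells per well is preincubated for 5 hrs, dosed with compounds by pintool, and kept a further 17 hrs at 37C, 5% CO2 before CCF4-AM FRET detection of beta-lactamase.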

[11] = qHTS assay to identify small molecule agonists of H2AX - cell viability counter screen (AID 1224847; calls by dose curve; note: top concentration of the series differs between compounds; nearly all actives have a fitted effect of over 30% in size)
In short: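 Compounds tested at 15 concentrations were incubated 3 hr at 37C with wild-type CHO-K1 cells; cellular ATP-based luminescence (CellTiter-Glo) indicated viability.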

[12] = qHTS RealTime-Glo MT Cell Viability Assay in HEK293 cells - 32 hour (AID 1224868); note: top concentration of the series differs between compounds; nearly all actives have a fitted effect of over 50% in size
In short: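 Homogeneous bioluminescent viability format in HEK293 cells (600 cells/well). Following 5 h at 37 C/5% CO2, 23 nL compound was pintooled; the signal was measured repeatedly during 40 h incubation.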

[13] = A CellTox Green Cytotoxicity Assay to monitor cytotoxicity in HEK293 cells - 0 hour (AID 1224869); note: nearly all actives have a fitted effect of over 50% in size
In short: (§1)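 Fluorescence intensity, read at 0, 8, 16, 24, 32 and 40 h of compound treatment, reflected dye binding to DNA of dead HEK293 cells; compounds (23 nL, DMSO) were added 5 h after plating cells with reagent.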

[14] = qHTS RealTime-Glo MT Cell Viability Assay in HepG2 cells - 40 hour (AID 1224870); note: nearly all actives have a fitted effect of over 50% in size
In short: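 HepG2 cells (600/well) mixed with RealTime-Glo MT reagent, settled 5 h at 37 C/5% CO2 before compound addition. Nonlytic NanoLuc luminescence from viable-cell prosubstrate reduction read repeatedly during 40 h treatment at 37 C.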

[15] = A CellTox Green Cytotoxicity Assay to monitor cytotoxicity in HEK293 cells - 40 hour (AID 1224871); note: nearly all actives have a fitted effect of over 45% in size
In short: as §1

[16] = qHTS assay to identify small molecule antagonists of the estrogen related receptor signaling pathway with the pleiotropic PPARgamma coactivator (PGC) from Tox21 10K library (AID 1224841; call rule not given here)
In short: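 qHTS antagonist format: PGC/ERR cells, 2k/well, compound in DMSO by pin transfer after 6 h attachment, 18 h treatment at 37 C, One-Glo luminescence read at 30 min.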

[17] = qHTS assay to identify small molecule agonists of the estrogen related receptor signaling pathway with the pleiotropic PPARgamma coactivator (PGC) from Tox21 10K library (AID 1224842); note: nearly all actives have a fitted effect of over 15% in size
In short: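 PGC/ERR reporter cell line, 2,000 cells per well, incubated 6 h at 37 C before 23 nL compound in DMSO was added. After 18 h at 37 C, One-Glo luminescence read following 30 min at room temperature.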

[18] = qHTS assay to identify small molecule agonists of the estrogen related receptor (ERR) signaling pathway from Tox21 library (AID 1224849; calls by dose curve; note: nearly all actives have a fitted effect of over 15% in size); details: ERR reporter cell line, ONE-Glo luciferase, 18 h; at 92.4 µM (top of the series)
In short: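 Screening used an NTP-provided ERR luciferase cell line. Compounds in DMSO were added 6 h after seeding and left 18 h at 37 C before a 30 min ONE-Glo step and luminescence reading.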

[19] = qHTS RealTime-Glo MT Cell Viability Assay in HepG2 cells - 24 hour (AID 1224867); note: nearly all actives have a fitted effect of over 50% in size
In short: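 Cell number in HepG2 cultures estimated from NanoLuc luminescence generated by metabolic reduction of a prosubstrate by living cells. The homogeneous, nonlytic format allowed repeated reads at 0, 8, 16, 24, 32 and 40 h of compound exposure.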

[20] = qHTS assay to identify small molecule antagonists of the estrogen related receptor (ERR) signaling pathway from Tox21 library (AID 1224848); note: nearly all actives have a fitted effect of over 50% in size
In short: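 Luminescent reporter read-out (ONE-Glo) from NTP's ERR cell line after 18 h treatment at 37 C with DMSO-dissolved Tox21 compounds; cells pre-plated 6 h beforehand at 2,000 per well.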
% is set by controls: 0 for no effect and ±100 for the full control effect.

O=[N+]([O-])c1ccc(F)c(Cl)c1
inactive: Potency [1] | Potency [2] | Potency [3] | Potency [4] | Potency [5] | Potency [6] | Potency [7] | Potency [8] | Potency [9] | Potency [10] | Potency [11] | Potency [12] | Potency [13] | Potency [14] | Potency [15]

Nc1nc(N)nc(-c2cc(Cl)ccc2Cl)n1
inactive: Potency [1] | Potency [2] | Potency [3] | Potency [4] | Potency [5] | Potency [6] | Potency [8] | Potency [9] | Potency [11] | Potency [12] | Potency [13] | Potency [14] | Potency [15]

COc1cc(C)ccc1O
inactive: Potency [1] | Potency [2] | Potency [3] | Potency [4] | Potency [5] | Potency [6] | Potency [16] | Potency [17] | Potency [7] | Potency [8] | Potency [9] | Potency [10] | activity change, positive = activation [18] 5.96% | Potency [12] | Potency [13] | Potency [14] | Potency [15]

CCCCCC(C)OC(=O)COc1ccc(Cl)c2cccnc12 (centres undefined)
inactive: Potency [1] | Potency [2] | Potency [3] | Potency [4] | Potency [5] | Potency [6] | Potency [8] | Potency [9] | Potency [10] | Potency [19] | Potency [12] | Potency [13] | Potency [14]

CC1(C)CCC[C@]2(C)[C@H]3CCO[C@]3(C)CC[C@@H]12
inactive: Potency [1] | Potency [2] | Potency [3] | Potency [4] | Potency [5] | Potency [6] | Potency [16] | Potency [17] | Potency [7] | Potency [9] | Potency [11] | Potency [20] | activity change, positive = activation [18] 5.7% | Potency [19] | Potency [12] | Potency [14]

CCCNCCC
inactive: Potency [1] | Potency [2] | Potency [3] | Potency [4] | Potency [5] | Potency [6] | Potency [7] | Potency [8] | Potency [9] | Potency [10] | Potency [11] | Potency [19] | Potency [12] | Potency [13] | Potency [14] | Potency [15]

CCCCOC(=O)CO
inactive: Potency [1] | Potency [2] | Potency [3] | Potency [4] | Potency [5] | Potency [6] | Potency [8] | Potency [9] | Potency [10] | Potency [11] | Potency [12] | Potency [13] | Potency [14] | Potency [15]
